For 40 sequences, ETS1 binding intensity and RUNX1 binding intensity results are on record in the supplement of paper PMC10681739.
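For RUNX1 binding intensity (PBM fluorescence), RUNX1 alone in this document: Full-length recombinant human RUNX1 bound to double-stranded 36-bp genomic probes on a high-density microarray, scored as Alexa488 fluorescence per spot via anti-RUNX1 antibody, median of four replicate spots.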

One test deals with T1, ETS1 (UniProt P14921).
T1 sequence: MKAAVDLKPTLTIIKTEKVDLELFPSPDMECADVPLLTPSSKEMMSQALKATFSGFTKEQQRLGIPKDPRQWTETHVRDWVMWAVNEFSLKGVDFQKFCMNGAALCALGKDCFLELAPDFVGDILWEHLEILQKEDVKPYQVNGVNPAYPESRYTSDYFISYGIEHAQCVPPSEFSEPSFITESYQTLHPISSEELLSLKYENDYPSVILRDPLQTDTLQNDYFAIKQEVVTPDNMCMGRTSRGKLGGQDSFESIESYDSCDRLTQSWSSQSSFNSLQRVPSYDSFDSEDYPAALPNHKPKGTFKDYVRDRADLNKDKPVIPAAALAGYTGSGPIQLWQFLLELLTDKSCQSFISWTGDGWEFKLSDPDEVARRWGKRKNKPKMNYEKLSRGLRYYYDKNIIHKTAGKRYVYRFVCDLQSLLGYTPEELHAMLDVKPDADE
The test is described as follows: ETS1 binding intensity (PBM fluorescence), ETS1 alone (arbitrary fluorescence units); higher = stronger binding. The conditions noted are these: ETS1 concentration 1 nM; RUNX1 concentration 0 nM.
Regarding AGGCCGCCTACAGGATGTTGGAAACCACAGGGCCCG, the ETS1 binding intensity is 2910.
The same measure, in the same setting: in the case of CATAGGAAGTGCTCAGCTCTCCTCCACCGCAAGTTT it was 452; in that of ATCTTGGCCCATATCCTGTGGTGTTCTGCTAGAGGT, 768.
GAAATCCATCACGGATGTGGGCTTTTTGCTCTCATT showed an ETS1 binding intensity of 1490.
As for CTGCTGCTTTTAGGATGTGGTTTTATTATTGTCGGG, the ETS1 binding intensity was 670.
Still for that read-out and setting: the same measure for ATGTTTGGGGCCGGAAGTGGGTTGGAGGTGTGGCGG: 24700.
CACTTCCCGTGGGAGGATCTTGGGCTGCGGCTAGGG showed an ETS1 binding intensity of 421.
Same read-out and setting: in the case of AGTTTCTTCTTTCCGGTGGGTTTGTGGTCTTGCTGA it was 1160; in that of CCTCGCCCCCTTCCGCACCCACCCCACCGCGCTCCG, 807.
The same measure, in the same setting: the same measure for TCCAGTGCCGCCGCCGGAAAACCGCAGCGGCGGCGG: 887; for GAAGCCAGGAAATGGTGCGTGTGCGGGGCCGGGCGC: 982; for ACGAGGTTGGCCTCATCCGGTGGTTTTCGCAGCACG: 1290.
In turn, AGGGTTGGGGAGGATGTTGTGGTTATTATTGACATA returned an ETS1 binding intensity of 845.
Turning to TTCAGGTGACTTCCGGCCGGACCGCTGAGGACGCGG, the ETS1 binding intensity was 9020.
CCCCGCGGAACTCTGGCACAGTCAGCTGACCGCAGA displayed an ETS1 binding intensity of 424.
The same measure, in the same setting: the same measure for AGGGAAGCAGGAAGTGACTGCGGGAGTGGAGCCGGC: 3920; for GCTTGTCTTCCGGTTTCGTCGCCGCCGCAGGCGCAC: 1730.
Sequence GCCTGCAGCTTCTTCCTGTGGCTTCTGCATCTCAGG yielded an ETS1 binding intensity of 4420.
The same measure, in the same setting: in the case of TACCTACATCCTGCCACCACCCGAGGGGACCGCAAG it was 496.
The same measure, in the same setting: the same measure for TCCCCTCTCCCCATCCGCCCGAGACCACAGCCACTC: 592.
On the same count and under the same terms, the same measure for AAGGCAAACAGGAAATCATAACCACAAACCAGGAAC: 2960; for AGGCAGCACAGGAAGTTATAACCACATGTACACTTG: 3790.
For CTCTTTCACAAAGGAAATGGAAACCACAAAGAGGAC, the ETS1 binding intensity turned out to be 2140.
Still for that read-out and setting: in the case of CCGATGGCGGCGGAACTGTGGTCAGGGCTGCCCTGA it was 365.
As to CCGTACTTCCGCTTTACTCAGATTTTGGACCGCGGG, the ETS1 binding intensity is 1810.
CACTTCCTATCGCTACATAACAAATTACCACAGACT: the ETS1 binding intensity is 451.
Same read-out and setting: the same measure for AGAACAGCAGGAAATAAATACCCACCTCAGGACTGC: 959.
Still for that read-out and setting: in the case of ACAGAGCAGGAAGCAGCCCTCACCACAGATGAAGCA it was 686.
The same measure, in the same setting: the same measure for GAGAACTTCCGGTGCGCTCCCCGGGACTGCGGTCCC: 3420; for AAAGTAGGTCCGGTCCGCGGGTGCGGTCGGGCATGC: 427; for CCCAATTTCCTTTGCTCTGCTGTCTGCCAACCGCAA: 418.
In turn, CATCCAGGACGGAAACAGCATCCCCACCGCGGGAGC displayed an ETS1 binding intensity of 775.
The same measure, in the same setting: in the case of TGTGGAGACAGGAAGCACTAACCTCAAACCTCTTTC it was 2730; in that of AGCTCAATTTCCTGGCGTGTAACATGGCCACAAGGG, 827; in that of CCAGAGCACATCCTACACGCACCACAACCTGAAAAC, 453.
GGAGGGGAGCAGGAAGCTGAGGTTTTGTGAGTCAGA: the ETS1 binding intensity is 1090.
TCTGGCTTCCTGTCTTAATAGGGCTTTGTGGTGTGC: the ETS1 binding intensity came out at 762.
With ACCATATCCTGAGAATGAACCATGTGGTGGATGCAC, the ETS1 binding intensity came to 519.
On the same count and under the same terms, in the case of CCTGCCTGAGGCAGGAAGCCGCAGCTGAGGGACGGC it was 2980.
Same read-out and setting: in the case of CCCACTCCACTTCCGCCACCGCCGCAGCCGCCGCTG it was 1430.

For another test, the target named is RUNX1 (UniProt Q01196). Nature of the test: RUNX1 binding intensity (PBM fluorescence), RUNX1 alone (arbitrary fluorescence units); higher = stronger binding. The following applies: RUNX1 concentration 2 nM; ETS1 concentration 0 nM. Here is the method: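 Cooperative gcPBM on 36-bp genomic probes with neighbouring ETS1 and RUNX1 sites. Recombinant human RUNX1 (2 nM) was incubated alone or with ETS1 (25 nM) and detected with anti-RUNX1 antibody plus Alexa488 secondary. Values are medians over 4 replicate spots; the RUNX1+ETS1 data were normalised to the RUNX1-only data. The probes sit in constant array flanks that are not printed.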
Chain of RUNX1 (Q01196 whole entry): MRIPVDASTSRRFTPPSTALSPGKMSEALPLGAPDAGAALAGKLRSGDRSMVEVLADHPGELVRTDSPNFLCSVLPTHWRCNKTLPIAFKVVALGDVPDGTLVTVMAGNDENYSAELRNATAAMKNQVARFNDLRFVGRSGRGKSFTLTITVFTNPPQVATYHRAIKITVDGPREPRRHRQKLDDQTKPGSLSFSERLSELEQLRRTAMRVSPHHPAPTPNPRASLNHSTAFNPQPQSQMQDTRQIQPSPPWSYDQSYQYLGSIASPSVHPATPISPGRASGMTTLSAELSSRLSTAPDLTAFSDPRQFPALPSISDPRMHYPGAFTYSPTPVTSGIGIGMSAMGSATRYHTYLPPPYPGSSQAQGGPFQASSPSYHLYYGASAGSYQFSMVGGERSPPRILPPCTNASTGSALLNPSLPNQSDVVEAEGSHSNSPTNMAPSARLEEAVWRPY
Take AGGCCGCCTACAGGATGTTGGAAACCACAGGGCCCG: the RUNX1 binding intensity was found to be 765.
As to CATAGGAAGTGCTCAGCTCTCCTCCACCGCAAGTTT, the RUNX1 binding intensity is 806.
The same measure, in the same setting: in the case of ATCTTGGCCCATATCCTGTGGTGTTCTGCTAGAGGT it was 791; in that of GAAATCCATCACGGATGTGGGCTTTTTGCTCTCATT, 760.
The sequence CTGCTGCTTTTAGGATGTGGTTTTATTATTGTCGGG showed an RUNX1 binding intensity of 1020.
Still for that read-out and setting: the same measure for ATGTTTGGGGCCGGAAGTGGGTTGGAGGTGTGGCGG: 706; for CACTTCCCGTGGGAGGATCTTGGGCTGCGGCTAGGG: 803; for AGTTTCTTCTTTCCGGTGGGTTTGTGGTCTTGCTGA: 1390.
The same measure, in the same setting: in the case of CCTCGCCCCCTTCCGCACCCACCCCACCGCGCTCCG it was 2040; in that of TCCAGTGCCGCCGCCGGAAAACCGCAGCGGCGGCGG, 5970; in that of GAAGCCAGGAAATGGTGCGTGTGCGGGGCCGGGCGC, 663.
On the same count and under the same terms, in the case of ACGAGGTTGGCCTCATCCGGTGGTTTTCGCAGCACG it was 837; in that of AGGGTTGGGGAGGATGTTGTGGTTATTATTGACATA, 1570; in that of TTCAGGTGACTTCCGGCCGGACCGCTGAGGACGCGG, 684.
CCCCGCGGAACTCTGGCACAGTCAGCTGACCGCAGA showed an RUNX1 binding intensity of 1600.
Still for that read-out and setting: in the case of AGGGAAGCAGGAAGTGACTGCGGGAGTGGAGCCGGC it was 677; in that of GCTTGTCTTCCGGTTTCGTCGCCGCCGCAGGCGCAC, 840.
On the same count and under the same terms, in the case of GCCTGCAGCTTCTTCCTGTGGCTTCTGCATCTCAGG it was 783.
The same measure, in the same setting: in the case of TACCTACATCCTGCCACCACCCGAGGGGACCGCAAG it was 1050.
In the case of TCCCCTCTCCCCATCCGCCCGAGACCACAGCCACTC, the RUNX1 binding intensity was 1340.
Sequence AAGGCAAACAGGAAATCATAACCACAAACCAGGAAC displayed an RUNX1 binding intensity of 2880.
Still for that read-out and setting: the same measure for AGGCAGCACAGGAAGTTATAACCACATGTACACTTG: 781; for CTCTTTCACAAAGGAAATGGAAACCACAAAGAGGAC: 1820; for CCGATGGCGGCGGAACTGTGGTCAGGGCTGCCCTGA: 825.
CCGTACTTCCGCTTTACTCAGATTTTGGACCGCGGG returned an RUNX1 binding intensity of 1490.
Turning to CACTTCCTATCGCTACATAACAAATTACCACAGACT, the RUNX1 binding intensity was determined as 2490.
Still for that read-out and setting: in the case of AGAACAGCAGGAAATAAATACCCACCTCAGGACTGC it was 822; in that of ACAGAGCAGGAAGCAGCCCTCACCACAGATGAAGCA, 760.
Still for that read-out and setting: the same measure for GAGAACTTCCGGTGCGCTCCCCGGGACTGCGGTCCC: 729.
Same read-out and setting: the same measure for AAAGTAGGTCCGGTCCGCGGGTGCGGTCGGGCATGC: 686; for CCCAATTTCCTTTGCTCTGCTGTCTGCCAACCGCAA: 2740; for CATCCAGGACGGAAACAGCATCCCCACCGCGGGAGC: 855.
For TGTGGAGACAGGAAGCACTAACCTCAAACCTCTTTC, the RUNX1 binding intensity was 908.
Regarding AGCTCAATTTCCTGGCGTGTAACATGGCCACAAGGG, the RUNX1 binding intensity amounted to 830.
With CCAGAGCACATCCTACACGCACCACAACCTGAAAAC, the RUNX1 binding intensity came to 1250.
The same measure, in the same setting: in the case of GGAGGGGAGCAGGAAGCTGAGGTTTTGTGAGTCAGA it was 753; in that of TCTGGCTTCCTGTCTTAATAGGGCTTTGTGGTGTGC, 832.
Same read-out and setting: in the case of ACCATATCCTGAGAATGAACCATGTGGTGGATGCAC it was 795; in that of CCTGCCTGAGGCAGGAAGCCGCAGCTGAGGGACGGC, 761; in that of CCCACTCCACTTCCGCCACCGCCGCAGCCGCCGCTG, 1980.
